High-throughput results as filed in PubChem.
Compounds with a hit are over-represented: about 21% of the library has one in this group of screens.
Pf growth 96h: inhibits malaria parasite growth, 96 h; P. falciparum luciferase reporter growth, 96 h; actives 6.9% (n = 320,000); Potency, µM (top dose mostly 28.7 µM), inactives show at the top dose activity change, negative = inhibition, usual class: inhibitors; AID 504834; note: potency is the fitted concentration of half-maximal effect; % is set by controls: 0 for no effect and ±100 for the full control effect
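96 h incubation, 37 C, 5% CO2, of luciferase-reporter P. falciparum-infected RBCs (2% hematocrit, 0.05% parasitemia final) with test compounds; endpoint luminescence.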
Shiga inhibitor: Shiga toxin inhibition; Vero cells, Shiga toxin protein synthesis inhibition reporter; inhibition, % at 38.7 µM; actives 9.2% (n = 290,000); in the data active = inhibition mostly above about 28%, no sharp cut-off; inactive = mostly below about 43%; note: 0% is about no effect
Pf growth 48h: inhibits P. falciparum growth in the first generation, 48 h; P. falciparum luciferase growth in erythrocytes, 48 h; Potency, µM (doses to about 28.7 µM), inactives show top-dose activity change, negative = inhibition, hits mostly inhibitors; actives 5.9% (n = 310,000); AID 504832; note: potency is the fitted concentration of half-maximal effect; % is set by controls: 0 for no effect and ±100 for the full control effect
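Luciferase-expressing parasites in RBCs, 2% Hct / 0.1% parasitemia final; RPMI 1640 + 0.5% Albumax; 37 C, 5% CO2, one generation; luminescence read-out, lower signal = inhibition.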
SARS PLpro yeast: blocks SARS-CoV papain-like protease in a yeast assay | S. cerevisiae expressing SARS-CoV PLpro, growth rescue | actives 0.19% (n = 330,000) | Potency, µM (titrated, usually from 32.9 µM), for inactives: at the top dose activity, positive = growth rescue, most hits filed as activators | AID 485353; calls by dose curve; note: potency is the fitted concentration of half-maximal effect; 0% is about no effect; nearly all actives have a fitted effect of over 55% in size
CHX counter: counter-screen hit for Shiga toxin inhibitors, cycloheximide; cell reporter, cycloheximide protein synthesis inhibition counterscreen; max response, %; actives 12% (n = 300,000); in the data active = max response mostly above about 13%, no sharp cut-off; inactive = mostly below about 14%; note: read at 38.3 µM for the half of the compounds with a filed dose; 0% is about no effect
NS1 inh: blocks influenza NS1 protein function. actives 0.4% (n = 270,000). Potency, µM (highest dose often 46.1 µM), for the others: top-dose activity, positive = more growth. AID 2326; calls by dose curve; note: potency is the fitted concentration of half-maximal effect; actives are rising curves; nearly all actives have a fitted effect of over 50% in size
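S. cerevisiae expressing influenza A NS1, grown in glucose, washed, then diluted 1:100 into pH 6.0 -URA galactose medium with 23 nl compound. Growth recovery read as OD600; NS1-free strain serves as control.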
* marks the source's active call; other numbers are inactive results; i = inactive; ? = inconclusive; / = not tested or not shown; [ ] = dose if it differs, or a comment. Unless noted, calls come from the whole dose curve; as a rule, active = well fitted inhibition curve with a large enough effect; inconclusive = small, poorly fitted or top-dose-only effect, or another doubt; inactive = no such curve, though single readings can be large or run the other way.

SMILES	Pf growth 96h	Shiga inhibitor	Pf growth 48h	SARS PLpro yeast	CHX counter	NS1 inh
COc1ccc(NC(=O)Nc2ccccc2C(N)=O)cc1	13.0%	72.1	5.2%	-1.5%	26.2*	-6.1%
CN(C(=O)c1ccc(NC(=O)C2CCCN(C(=O)OC(C)(C)C)C2)cc1)C1CCCCC1 (stereo not drawn)	/	/	/	3.5%	/	/
O=C(NCc1ccccc1)c1cccnc1Sc1ccccc1	-7.9%	-9.2	-5.8%[0.00184 µM]	0.1%	4.2	-2.2%
Cc1cc(C(=O)Nc2sc3c(c2C#N)CCC(C)C3)no1 (stereo not drawn)	16.7%	75.5*	82.0%	-1.5%	35.7*	-6.1%
Cc1ccc(NC(=O)CCNC(=O)c2ccco2)cc1F	23.0%	25.7	3.2%	1.9%	12.8*	/
COC(=O)[C@H](CC(C)C)NC(=O)Nc1ccc(F)cc1	17.4%	-9.6	15.0%	-0.3%	-2.6	1.5%
CC(C)C1Oc2ccccc2N(CC(=O)NC2CCCCC2)C1=O (stereo not drawn)	26.8%	56.9	14.4%	0.0%	3.3	-0.8%
CC(=O)Nc1ccc(NC(=S)Nc2ccc(F)cc2)cc1	?	19.8	4.5%	-2.4%	-0.6	/
CC(C)CN1C(=O)NC(NC(=O)c2cccs2)(C(F)(F)F)C1=O (stereo not drawn)	15.4%	16.0	2.33µM*	-5.3%	-2.5	-2.4%
O=C(NCC1CC1)c1cc([N+](=O)[O-])cc([N+](=O)[O-])c1	20.3%	-3.1	8.5%[0.00184 µM]	-0.7%	-5.9	3.7%
CCCn1c(=N)n(CC(=O)c2cccs2)c2ccccc21	27.1%	-5.8	-4.6%	3.7%	-5.2	0.0%
CN1C(=CC=C2C=C(I)C(=O)C(I)=C2)C(C)(C)c2ccccc21	2.08µM*	12.2	3.29µM*	-1.7%	-2.8	-1.6%
O=C(Nc1ccccc1Cl)c1ccc([N+](=O)[O-])o1	165.6%	109.9*	-29.8%	?	60.0*	-71.0%
COC(=O)c1cccc(Cn2cc([N+](=O)[O-])cn2)c1	3.7µM*	-9.1	-10.8%	0.5%	1.9	/
O=C(NC1CCSC1=O)C1CC(=O)N(c2ccc(F)cc2)C1 (stereo not drawn)	23.7%	33.2	19.8%	2.4%	-2.0	10.4%
CC(C)NC(=O)Cn1cc(C(=O)C(=O)N2CCOCC2)c2ccccc21	38.8%	-9.2	-9.8%	-2.0%	-2.9	8.4%
Cc1ccccc1OCC(=O)NCC(=O)N/N=C/c1cccc([N+](=O)[O-])c1	42.0%	-7.5	12.9%	0.1%	-2.0	-1.4%
Cc1oc(-c2cccc(C(F)(F)F)c2)nc1CN1CCOCC1	?	54.1*	?	-0.9%	26.2*	-0.9%
Cc1ccc(NC(=O)N2CCCCC2)cc1[N+](=O)[O-]	28.7%	39.8	23.3%	-0.8%	10.0	-4.0%
C=CCOC(=O)Cn1cnc2c(sc3nc(C)cc(C)c32)c1=O	-18.2%	71.9*	?	2.4%	46.4*	6.3%
Cc1c(-c2nc(-c3cccnc3)no2)cccc1[N+](=O)[O-]	13.5%	37.7	-1.1%	1.0%	23.6*	-2.4%
CC[C@H](C)[C@H](NC(=O)[C@H](CO)NC(=O)[C@H](CC(C)C)NC(=O)[C@H](CO)NC(=O)[C@@H]1CCCN1C(=O)[C@H](CC(N)=O)NC(=O)[C@@H](N)CC(=O)O)C(=O)N[C@@H](CC(=O)O)C(=O)N[C@@H](CC(C)C)C(=O)N[C@H](C(=O)N[C@@H](Cc1ccccc1)C(=O)N[C@@H](Cc1cnc[nH]1)C(=O)N[C@@H](CC(C)C)C(=O)N[C@@H](CC(C)C)C(=O)N[C@@H](CCCNC(=N)N)C(=O)N[C@H](C(=O)N[C@@H](CC(C)C)C(=O)N[C@@H](CC(C)C)C(=O)N[C@@H](CCC(=O)O)C(=O)N[C@@H](CC(C)C)C(=O)N[C@@H](C)C(=O)N[C@@H](CCCNC(=N)N)C(=O)N[C@H](C(=O)N[C@@H](CCC(N)=O)C(=O)N[C@@H](CO)C(=O)N[C@@H](CCC(N)=O)C(=O)N[C@@H](CCCNC(=N)N)C(=O)N[C@@H](CCC(=O)O)C(=O)N[C@@H](CCCNC(=N)N)C(=O)N[C@@H](C)C(=O)N[C@@H](CCC(=O)O)C(=O)N[C@@H](CCC(N)=O)C(=O)N[C@@H](CC(N)=O)C(=O)N[C@@H](CCCNC(=N)N)C(=O)N[C@H](C(=O)N[C@H](C(=O)N[C@@H](Cc1ccccc1)C(=O)N[C@@H](CC(=O)O)C(=O)N[C@@H](CO)C(=O)N[C@H](C(N)=O)C(C)C)[C@@H](C)CC)[C@@H](C)CC)[C@@H](C)O)[C@@H](C)O)[C@@H](C)O	/	16.7*	/	/	-6.6	/
Cn1c(=O)[nH]c(=O)c2c1nc(N1CCCCCC1)n2CCCSc1nnnn1-c1ccccc1	2.33µM*	-8.6	?	8.3%	-2.4	-9.5%
CSCCC(C(=O)OC1CCOC1=O)N1C(=O)c2ccccc2C1=O (stereo not drawn)	5.0%	21.4	-15.8%	4.4%	0.5	/
O=C(NCc1cccnc1)Nc1cccc(C(F)(F)F)c1	1.47µM*	13.3	-21.1%	8.7%	-2.6	6.7%
SMILES	Pf growth 96h	Shiga inhibitor	Pf growth 48h	SARS PLpro yeast	CHX counter	NS1 inh
CNC(=O)COc1ncnc2scc(-c3ccc(F)cc3)c12	19.3%	6.5	1.4%	0.6%	1.3	/
COc1cccc(-c2cc(C(=O)N3CCN(Cc4ccccc4)CC3)no2)c1	/	73.0	12.4%	-5.9%	16.5	-27.8%
Cc1ccc(CN2CCN(C)CC2)c(C)c1	2.94µM*	-2.7	16.4%	5.1%	-4.9	6.4%
CCN1CCN(c2ccc(NC(=O)COc3ccc([N+](=O)[O-])cc3)cc2)CC1	19.6%	-8.3	?	-7.6%	-7.2	-1.4%
CC(=O)N(C)c1ccc(NC(=O)CCN2C(=O)c3ccccc3C2=O)cc1	1.8%	-12.8	0.0%	2.6%	1.4	11.6%
O=C(COc1ccccc1[N+](=O)[O-])N1CCCc2ccccc21	38.1%	9.5	?	-3.2%	16.8*	-1.5%
Cc1cc(C(C)(C)C)cc(C)c1C[n+]1ccc2ccccc2c1	1.31µM*	-6.3	1.17µM*	0.0%	-9.5	-3.9%
O=C(Nc1ncccc1O)c1ccc(Cl)c(S(=O)(=O)N2CCCCCC2)c1	?	/	-29.8%	0.3%	/	/
O=c1[nH][nH]c(=O)c2c(NS(=O)(=O)c3ccccc3)cccc12	?	62.4*	1.7%	1.1%	35.6*	-4.6%
Cc1cc(C)n2nc(CC(=O)NCc3ccc(F)cc3)nc2n1	-19.8%	-3.2	-6.5%	2.5%	-3.3	1.6%
CC(=O)c1cccc(OCc2cc(C(=O)N3CCSCC3)no2)c1	?	149.5*	63.2%	?	48.2*	-15.8%
Cc1ccc(-n2c(C)cc(/C=N/Nc3ccc([N+](=O)[O-])cn3)c2C)cc1	13.2%	58.9*	3.5%	-4.1%	39.3*	15.8%
COCCCNC(=O)c1ccc(-c2csc(C)n2)cc1	-13.2%	89.6*	361.5%	-4.3%	38.0*	/
CSc1nnc2c(n1)c(C)nn2-c1cccc(C)c1	56.1%	36.2*	83.7%	-8.0%	19.7*	-2.0%
COCCNC(=O)c1ccc(C(=O)C(=O)c2ccccc2)cc1	51.6%	9.9	-17.9%	-4.7%	23.5	3.9%
CCOc1ccccc1N(C(=O)Nc1ccc(Cl)cc1)C1=NC(C)CS1 (stereo not drawn)	27.5%	82.3*	4.6%	10.0%	24.6*	-10.1%
CCOC(=O)Cc1csc(NC(=O)CCN2C(=O)c3ccccc3C2=O)n1	4.6%	-8.6	8.1%	-2.5%	-2.9	?
CCOc1cccc(/C=N/NC(=O)c2cc(C3CC3)[nH]n2)c1O	?	2.0	2.4%	?	18.4*	-25.8%
O=C(Nc1ccc(OC(F)(F)F)cc1)c1cnccn1	?	101.2*	191.9%	1.0%	55.0*	-2.5%
Cc1cc(CNC(=O)C(C)n2nc(C)c([N+](=O)[O-])c2C)c2ccccc2n1 (stereo not drawn)	81.2%	-23.0	50.6%	4.6%	-4.3	/
O=C(c1ccc(-c2ccc([N+](=O)[O-])cc2)o1)N1CCCCC1	31.5%	92.6*	296.4%	-22.6%	43.4*	-49.8%
COCC(C)NS(=O)(=O)c1ccc(NC(=O)c2ccccn2)cc1 (stereo not drawn)	-8.0%	31.0*	31.3%	-1.9%	10.8*	-6.7%
